Bioassay records deposited in PubChem by National Center for Advancing Translational Sciences (NCATS).
Compounds with a hit are over-represented: about 19% of the library has one in this group of screens.
HT1080-NT tox: qHTS for induction of synthetic lethality in tumor cells producing 2HG: qHTS for the HT-1080-NT fibrosarcoma cell line; HT-1080-NT fibrosarcoma viability, CellTiter-Glo ATP luminescence, 48 h; Potency, µM (doses to about 46.1 µM), for the others: top-dose activity, negative = less viability, most hits filed as cytotoxic; 360,000 tested, 1.6% active; AID 686970, 2013;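 also: NT is the 2HG producing partner of a matched IDH1 knockdown line; potency is read from the fitted curve at half-maximal effect; 0% = DMSO-treated cells and -100% = media-only wells without cells; nearly all actives have a fitted effect of over 55% in size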
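Compounds were tested in concentration-response format on HT-1080-NT cells for 48 hours at 37 degrees C. Cell viability came from CellTiter-Glo luminescence; curves were classified by r2, response magnitude and activity.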
TDP1 cell noCPT: qHTS for Inhibitors of human tyrosyl-DNA phosphodiesterase 1 (TDP1): qHTS in cells in absence of CPT | Potency, µM (titrated, usually from 46.2 µM), inactives show top-dose activity change, negative = growth inhibition, hits mostly inhibitors | DT40 Tdp1-/- hTDP1 cells, no CPT, ATP luminescence, 48 h | AID 686978, 2013 | 420,000 tested, 15% active; also: potency is read from the fitted curve at half-maximal effect; nearly all actives have a fitted effect of over 55% in size
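Readout: luminescence from CellTiter-Glo after 30 min in the dark at RT. Cells: DT40 Tdp1-/- with stable hTDP1, 400/well. Exposure: compounds alone, ≥48 hr, 37 °C.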
IL1B secr inh: qHTS for Inhibitors of Inflammasome Signaling: IL-1-beta AlphaLISA Primary Screen | activity change, % at 57.5 µM | 360,000 tested, 4.7% active | THP-1 LPS/ATP IL-1B secretion, AlphaLISA, 16 h; hits give low values | AID 743279, 2014; in the data active = activity change below about -50%; inconclusive = mostly about -30% to -49%
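Secreted IL-1B measured by AlphaLISA bead assay after 16 h compound exposure of THP-1 cells; compounds (final up to 57.5 uM) added 1 h before LPS (250 ng/mL) and ATP (1.25 mM) stimulation; lower signal means less secretion.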
HT1080 IDH1KD tx: qHTS for induction of synthetic lethality in tumor cells producing 2HG: qHTS for the HT-1080-IDH1KD cell line | HT-1080 IDH1 knockdown viability, ATP luminescence, 48 h | Potency, µM (doses to about 46.1 µM), for inactives: top-dose activity, negative = toxicity, actives largely listed as cytotoxic | 360,000 tested, 2% active;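 also: potency is read from the fitted curve at half-maximal effect; 0% = DMSO wells and -100% = cell-free medium wells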
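% activity derives from luminescence (CellTiter-Glo), normalised to DMSO and no-cell wells. HT-1080-IDH1KD cells, 750/well, had 48 h compound exposure at 37 °C.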
ELG1 repair inh: qHTS screen for small molecules that inhibit ELG1-dependent DNA repair in human embryonic kidney (HEK293T) cells expressing luciferase-tagged ELG1 | HEK293T ELG1-luciferase reporter, luminescence, 16 h; DNA damage induced by 5-fluorouridine | Potency, µM (series often up to 46.1 µM), without a hit: at the highest dose activity change, negative = inhibition, hits mostly inhibitors | 330,000 tested, 2.3% active | AID 504467, 2011; also: potency is read from the fitted curve at half-maximal effect; nearly all actives have a fitted effect of over 55% in size
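Luminescence from the luciferase reporter, measured 30 min after ONE-Glo reagent at room temperature, was the read-out. Beforehand, 2,000 cells per well were exposed for 16 hr at 37 °C to 5-fluorouridine together with compound or vehicle.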
DT40 TDP1 CPT: qHTS for Inhibitors of human tyrosyl-DNA phosphodiesterase 1 (TDP1): qHTS in cells in presence of CPT; chicken DT40 Tdp1-/-;hTDP1 cells + 20 nM CPT, ATP luminescence, 48 h; Potency, µM (doses to about 46.2 µM), without a hit: top-dose activity change, negative = growth inhibition, actives largely listed as inhibitors; 420,000 tested, 12% active; AID 686979, 2013; also: potency is read from the fitted curve at half-maximal effect; nearly all actives have a fitted effect of over 55% in size
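Chicken DT40 Tdp1-/- cells complemented with human TDP1, 400 cells/well, exposed to compounds plus 20 nM camptothecin for at least 48 h at 37 C; viability read as ATP content by CellTiter-Glo luminescence.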
Active calls of the source: *; i = inactive; u = inconclusive; x = no result shown; [ ] = remark or other dose. Unless noted, calls follow the shape of the dose curve; as a rule, active = well fitted curve in the direction sought with a large enough effect; inconclusive = small, poorly fitted or top-dose-only effect, or another doubt; inactive = no such curve, though single readings can be large; an effect the other way counts as inactive or inconclusive. Unless noted, % is scaled to controls: 0 for no effect and ±100 for the full control effect.

SMILES	HT1080-NT tox	TDP1 cell noCPT	IL1B secr inh	HT1080 IDH1KD tx	ELG1 repair inh	DT40 TDP1 CPT
O=C(CCC1N=C2c3ccccc3N=C(SCc3ccccc3Cl)N2C1=O)NCCc1ccccc1 (stereo unspecified)	x	-29.6%	x	x	x	u
Cc1ccc(OCC(=O)Nc2ccc3nc(Nc4cccc(Cl)c4)cc(C)c3c2)cc1	x	-1.3%	x	x	x	4.3%
COc1ccc(C(=O)N2CCc3c([nH]c4ccccc34)C2C(F)(F)F)cc1 (stereo unspecified)	-1.9%	u	-8.1	8.8%	u	u
O=[N+]([O-])c1ccc(NC(=S)NCCc2ccc(F)cc2)cc1	u	16.4µM*	-23.2	23.1µM*	u	16.4µM*
OC(COc1ccc(OCC(O)CN2CCCCC2)cc1)CN1CCCCC1 (stereo unspecified)	-14.5%	u	u	-17.1%	-21.0%	-25.0%
CC(C)(C)OC(=O)N1CCC(c2c(C(=O)N3CCN(C(=O)c4ccco4)CC3)cnn2-c2ccc(F)cc2F)CC1	0.0%	u	-16.2	3.3%	u	u
CC1=C(C(=O)N(C(C)C)C(C)C)CC(CC(=O)NC2CC2)C(=O)N1CCC1=CCCCC1 (stereo unspecified)	24.0%	u	42.5	7.2%	x	16.4µM*
Cc1ccc(S(=O)(=O)N2[C@H](CC(=O)c3ccc(Cl)c(Cl)c3)OC[C@@H]2C(C)C)cc1	-11.5%	-11.8%	-4.0	-10.9%	x	-8.4%
CC(C)(C)NS(=O)(=O)c1ccc(OCC(=O)NCc2ccco2)cc1	-1.3%	5.3%	6.4	-8.6%	0.8%	4.6%
CC12CC3CC1C(C(=O)O2)C3C(=O)O (stereo unspecified)	-5.8%	2.7%	21.0	1.2%	x	-1.5%
CCOc1ccccc1CN1CCN(Cc2cc(=O)c3ccccc3[nH]2)CC1CCO (stereo unspecified)	-9.5%	u	48.8	-26.5%	-18.5%	u
O=C(NCCCNC(=O)c1cnccn1)c1cccc(F)c1	10.4%	-24.2%	22.5	20.4%	11.5%	5.1%
CCOc1ccc(-n2c(Cc3ccccc3)nnc2SCc2nc(-c3ccccc3OC)no2)cc1	x	16.4µM*	x	x	x	u
CCN(CC)S(=O)(=O)c1cc(NC(=O)C2CCN(c3ncnc4sc(C)c(C)c34)CC2)ccc1Cl	u	20.6µM*	-28.4	-26.2%	u	14.6µM*
COc1ccc(CN(C2CCCCC2C)S(=O)(=O)c2ccc(S(=O)(=O)N(C)C)cc2)cc1OC (stereo unspecified)	-3.7%	20.6µM*	48.9	-12.3%	u	16.4µM*
CC(C)CCNC(=O)c1ccc(Cn2c(SCC(N)=O)nc3ccccc3c2=O)cc1	x	-26.9%	x	x	x	-23.0%
COc1ccc(NC(=O)CSc2ccc(-c3ccco3)nn2)cc1OC	-9.7%	10.3µM*	i	0.0%	-19.7%	16.4µM*
CCOC(=O)c1[nH]cnc1C(=O)Nc1ccccn1	-14.2%	-6.2%	-63.9*	23.3%	u	-13.9%
COc1cccc(C(=O)NC2=NC(c3ccccc3F)CC(=O)N2)c1 (stereo unspecified)	x	-6.7%	x	x	x	0.0%
CCCN(CCC)C(=O)Cn1c(=O)n(-c2ccc(C)c(C)c2)c(=O)c2c3c(sc21)CCCCC3	x	-4.8%	x	x	x	-14.0%
